We go through one sequence from article PMC7862700, “An all-to-all approach to the identification of sequence-specific readers for epigenetic DNA modifications on cytosine”.

What all share (assay): DAPPL (digital affinity profiling via proximity ligation, sequencing); 10 mM Tris-HCl pH 7.5, 50 mM NaCl, 1 mM DTT, 4% glycerol, room temperature, 30 min; GST-TFs on glutathione beads, 16-mer random dsDNA library, 0.1% formaldehyde crosslink after washing; high values mean tight binding
For one assay, the target named is T1, FEV (Homo sapiens, UniProt Q99581 1-238).
T1 sequence: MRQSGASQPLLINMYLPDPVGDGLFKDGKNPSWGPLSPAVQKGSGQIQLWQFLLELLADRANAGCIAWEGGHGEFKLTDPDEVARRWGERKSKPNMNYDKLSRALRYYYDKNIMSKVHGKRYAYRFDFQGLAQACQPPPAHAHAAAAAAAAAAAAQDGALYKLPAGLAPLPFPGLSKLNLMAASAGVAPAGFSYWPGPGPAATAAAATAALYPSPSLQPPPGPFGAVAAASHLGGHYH
The settings on record: protein: recombinant; tags: N-terminal GST; dsDNA, one strand shown. In short, it runs like this:
(§1)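 In yeast, human transcription factors were expressed with a GST fusion, then pulled down on glutathione beads and given DNA barcodes. Pooled with a tag-only sample, they were exposed to 200 nmole of a 16-mer random double-stranded DNA library (Tris/NaCl/DTT/glycerol buffer, room temperature, 30 min), washed, crosslinked with 0.1% formaldehyde, proximity-ligated using BsaI/T4 ligase for 1 h at 37 °C, PCR-amplified and read on an Illumina NextSeq500. Each hexamer's frequency of reads for a factor, divided by the matching frequency for the tag-only sample, gives the binding signal.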

The target of another assay is ETV5 (Homo sapiens, UniProt P41161 1-510). Conditions: protein: recombinant; tags: N-terminal GST; dsDNA, one strand shown. Put shortly:
as §1

The next assay addresses HSF1 (Homo sapiens, UniProt Q00613 1-529). Conditions: protein: recombinant; tags: N-terminal GST; chain copies: 3; dsDNA, one strand shown. Put shortly: as §1
The next assay has as its target T2, SPIC (Homo sapiens, UniProt Q8N5J4 1-248).
T2 sequence: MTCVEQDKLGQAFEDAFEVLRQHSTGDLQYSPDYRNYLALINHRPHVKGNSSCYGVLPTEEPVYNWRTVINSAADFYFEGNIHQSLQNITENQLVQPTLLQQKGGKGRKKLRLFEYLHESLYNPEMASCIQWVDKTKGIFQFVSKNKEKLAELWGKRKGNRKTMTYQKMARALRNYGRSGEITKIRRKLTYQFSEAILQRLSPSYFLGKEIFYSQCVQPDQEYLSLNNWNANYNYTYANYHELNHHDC
Conditions: protein: recombinant; tags: N-terminal GST; dsDNA, one strand shown. Put shortly:
as §1

Another assay concerns the target ELF4 (Homo sapiens, UniProt Q99607 1-663). Conditions: protein: recombinant; tags: N-terminal GST; dsDNA, one strand shown. Put shortly:
as §1

The next assay has as its target T3, ELK4 (Homo sapiens, UniProt P28324-2 1-405).
T3 sequence: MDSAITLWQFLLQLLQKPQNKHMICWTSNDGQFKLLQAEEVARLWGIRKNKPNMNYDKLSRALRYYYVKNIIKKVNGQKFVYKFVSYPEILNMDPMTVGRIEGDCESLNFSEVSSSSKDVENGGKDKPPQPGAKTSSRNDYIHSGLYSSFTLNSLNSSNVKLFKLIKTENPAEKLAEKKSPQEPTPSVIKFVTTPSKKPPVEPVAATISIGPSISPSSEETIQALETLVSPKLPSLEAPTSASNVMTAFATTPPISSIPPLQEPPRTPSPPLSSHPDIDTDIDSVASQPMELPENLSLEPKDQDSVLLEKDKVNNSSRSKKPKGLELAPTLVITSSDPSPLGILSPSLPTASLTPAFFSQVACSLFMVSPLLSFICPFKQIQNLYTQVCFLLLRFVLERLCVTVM
Conditions: protein: recombinant; tags: N-terminal GST; dsDNA, one strand shown. Put shortly: as §1

In another assay the target is T4, ETV2 (Homo sapiens, UniProt O00321 1-342).
T4 sequence: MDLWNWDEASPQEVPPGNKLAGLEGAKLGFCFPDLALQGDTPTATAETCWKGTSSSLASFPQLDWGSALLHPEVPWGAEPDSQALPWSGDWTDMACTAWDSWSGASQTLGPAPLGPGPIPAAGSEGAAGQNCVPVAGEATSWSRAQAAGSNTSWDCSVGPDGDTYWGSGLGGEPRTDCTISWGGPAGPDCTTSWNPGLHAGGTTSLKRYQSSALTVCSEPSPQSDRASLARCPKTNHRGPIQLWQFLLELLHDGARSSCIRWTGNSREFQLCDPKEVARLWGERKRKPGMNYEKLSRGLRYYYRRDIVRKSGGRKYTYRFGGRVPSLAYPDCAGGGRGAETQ
The settings on record: protein: recombinant; tags: N-terminal GST; dsDNA, one strand shown. Put shortly: as §1

The target of a further assay is T5, ELF3 (Homo sapiens, UniProt P78545 1-371).
T5 sequence: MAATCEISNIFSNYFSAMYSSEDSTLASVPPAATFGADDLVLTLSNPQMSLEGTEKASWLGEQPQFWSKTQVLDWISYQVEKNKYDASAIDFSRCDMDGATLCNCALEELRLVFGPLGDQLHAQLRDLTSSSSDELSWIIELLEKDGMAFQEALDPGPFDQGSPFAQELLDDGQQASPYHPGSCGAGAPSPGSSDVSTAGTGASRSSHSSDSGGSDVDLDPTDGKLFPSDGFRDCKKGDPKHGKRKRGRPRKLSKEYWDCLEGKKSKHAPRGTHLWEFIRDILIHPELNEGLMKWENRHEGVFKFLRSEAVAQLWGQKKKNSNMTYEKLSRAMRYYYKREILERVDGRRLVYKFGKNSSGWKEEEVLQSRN
The settings on record: protein: recombinant; tags: N-terminal GST; dsDNA, one strand shown. Put shortly:
as §1

A further assay has as its target CRX (Homo sapiens, UniProt O43186 1-299). The settings on record: protein: recombinant; tags: N-terminal GST; dsDNA, one strand shown. In short, it runs like this: as §1
In the next assay the target is ETV1 (Homo sapiens, UniProt P50549 1-477). The settings on record: protein: recombinant; tags: N-terminal GST; dsDNA, one strand shown. In short, it runs like this:
as §1

Another assay has as its target T6, ERF (Homo sapiens, UniProt P50548 1-548).
T6 sequence: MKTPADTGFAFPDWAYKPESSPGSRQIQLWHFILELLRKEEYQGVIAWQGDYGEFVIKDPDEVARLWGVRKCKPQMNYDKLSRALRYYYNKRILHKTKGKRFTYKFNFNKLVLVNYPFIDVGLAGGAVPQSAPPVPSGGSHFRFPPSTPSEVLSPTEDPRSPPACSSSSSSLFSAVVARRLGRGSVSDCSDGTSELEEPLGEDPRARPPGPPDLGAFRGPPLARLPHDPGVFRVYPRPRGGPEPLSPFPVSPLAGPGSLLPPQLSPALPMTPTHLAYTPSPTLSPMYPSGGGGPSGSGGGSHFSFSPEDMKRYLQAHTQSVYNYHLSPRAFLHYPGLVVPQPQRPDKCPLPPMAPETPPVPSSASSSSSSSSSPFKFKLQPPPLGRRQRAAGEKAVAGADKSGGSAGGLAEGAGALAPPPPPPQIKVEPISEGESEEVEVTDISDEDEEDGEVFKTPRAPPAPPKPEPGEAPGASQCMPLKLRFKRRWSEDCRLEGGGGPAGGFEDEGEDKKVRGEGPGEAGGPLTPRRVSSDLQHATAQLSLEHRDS
Conditions: protein: recombinant; tags: N-terminal GST; dsDNA, one strand shown. In short, it runs like this: as §1

The target in a further assay is T7, ETV3L (Homo sapiens, UniProt Q6ZN32 1-361).
T7 sequence: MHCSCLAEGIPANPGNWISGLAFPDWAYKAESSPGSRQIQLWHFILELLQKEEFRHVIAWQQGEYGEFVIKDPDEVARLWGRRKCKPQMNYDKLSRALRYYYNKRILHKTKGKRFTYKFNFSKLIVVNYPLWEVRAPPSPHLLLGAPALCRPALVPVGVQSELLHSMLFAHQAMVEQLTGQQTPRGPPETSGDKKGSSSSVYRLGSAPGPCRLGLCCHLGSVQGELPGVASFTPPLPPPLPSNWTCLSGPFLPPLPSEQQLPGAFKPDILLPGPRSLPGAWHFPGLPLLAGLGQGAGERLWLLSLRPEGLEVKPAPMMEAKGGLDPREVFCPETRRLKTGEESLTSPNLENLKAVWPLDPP
The settings on record: protein: recombinant; tags: N-terminal GST; dsDNA, one strand shown. Put shortly:
as §1

The next assay deals with T8, ETS2 (Homo sapiens, UniProt P15036 1-469).
T8 sequence: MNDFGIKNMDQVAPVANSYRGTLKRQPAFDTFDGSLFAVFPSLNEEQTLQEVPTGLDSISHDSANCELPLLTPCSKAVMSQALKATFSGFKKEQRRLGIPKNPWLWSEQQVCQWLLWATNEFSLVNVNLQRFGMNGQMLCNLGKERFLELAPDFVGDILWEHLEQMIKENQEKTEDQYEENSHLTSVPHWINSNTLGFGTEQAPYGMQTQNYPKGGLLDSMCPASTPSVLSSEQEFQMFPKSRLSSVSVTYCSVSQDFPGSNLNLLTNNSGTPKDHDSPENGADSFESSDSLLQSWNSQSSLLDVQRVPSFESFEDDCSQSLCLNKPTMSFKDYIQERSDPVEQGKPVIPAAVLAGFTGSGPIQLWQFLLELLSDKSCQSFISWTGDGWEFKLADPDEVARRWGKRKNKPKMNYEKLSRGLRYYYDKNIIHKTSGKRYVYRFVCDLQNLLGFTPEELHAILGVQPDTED
The settings on record: protein: recombinant; tags: N-terminal GST; dsDNA, one strand shown. Put shortly:
as §1

The target in another assay is T9, SPDEF (Homo sapiens, UniProt O95238 1-335).
T9 sequence: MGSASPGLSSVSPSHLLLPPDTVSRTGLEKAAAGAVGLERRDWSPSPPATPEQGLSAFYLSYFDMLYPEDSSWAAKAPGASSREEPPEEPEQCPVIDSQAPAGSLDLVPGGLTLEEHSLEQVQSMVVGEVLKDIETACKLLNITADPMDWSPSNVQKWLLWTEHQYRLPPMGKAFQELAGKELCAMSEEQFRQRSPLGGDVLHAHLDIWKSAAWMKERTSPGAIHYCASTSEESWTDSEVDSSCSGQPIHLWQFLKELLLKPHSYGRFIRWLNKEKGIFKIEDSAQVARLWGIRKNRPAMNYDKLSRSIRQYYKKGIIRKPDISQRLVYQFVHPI
Conditions: protein: recombinant; tags: N-terminal GST; dsDNA, one strand shown. Put shortly: as §1

Another assay deals with T10, ETV7 (Homo sapiens, UniProt Q9Y603 1-341).
T10 sequence: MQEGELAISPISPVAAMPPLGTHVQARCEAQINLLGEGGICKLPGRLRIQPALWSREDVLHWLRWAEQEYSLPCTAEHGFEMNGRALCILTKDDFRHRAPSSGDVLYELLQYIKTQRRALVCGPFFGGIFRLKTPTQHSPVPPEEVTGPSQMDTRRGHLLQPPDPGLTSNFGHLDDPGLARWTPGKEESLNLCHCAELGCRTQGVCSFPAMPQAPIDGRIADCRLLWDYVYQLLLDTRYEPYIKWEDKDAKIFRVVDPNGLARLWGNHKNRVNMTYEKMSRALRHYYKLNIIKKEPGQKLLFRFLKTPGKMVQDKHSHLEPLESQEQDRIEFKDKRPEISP
Conditions: protein: recombinant; tags: N-terminal GST; dsDNA, one strand shown. Put shortly: as §1

The target of the next assay is T11, ELF5 (Homo sapiens, UniProt Q9UKW6-2 1-255).
T11 sequence: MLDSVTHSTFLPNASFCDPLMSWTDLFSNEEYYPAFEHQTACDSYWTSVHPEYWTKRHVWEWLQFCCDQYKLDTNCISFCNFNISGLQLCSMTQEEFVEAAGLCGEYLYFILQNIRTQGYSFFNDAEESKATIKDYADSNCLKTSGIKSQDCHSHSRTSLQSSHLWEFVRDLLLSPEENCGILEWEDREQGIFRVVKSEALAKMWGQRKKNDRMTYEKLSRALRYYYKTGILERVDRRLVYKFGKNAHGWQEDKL
Conditions: protein: recombinant; tags: N-terminal GST; dsDNA, one strand shown. In short, it runs like this:
as §1

The next assay has as its target T12, ETV3 (Homo sapiens, UniProt P41162-2 1-143).
T12 sequence: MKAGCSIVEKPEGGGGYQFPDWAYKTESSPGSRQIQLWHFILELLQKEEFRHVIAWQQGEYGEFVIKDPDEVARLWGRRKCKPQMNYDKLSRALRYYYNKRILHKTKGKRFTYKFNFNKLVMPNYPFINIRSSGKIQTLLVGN
The settings on record: protein: recombinant; tags: N-terminal GST; dsDNA, one strand shown. Put shortly: as §1

The target of a further assay is ETV6 (Homo sapiens, UniProt P41212 1-452). Conditions: protein: recombinant; tags: N-terminal GST; dsDNA, one strand shown. In short, it runs like this:
as §1

Sequence of ELF4 (Q99607 whole entry): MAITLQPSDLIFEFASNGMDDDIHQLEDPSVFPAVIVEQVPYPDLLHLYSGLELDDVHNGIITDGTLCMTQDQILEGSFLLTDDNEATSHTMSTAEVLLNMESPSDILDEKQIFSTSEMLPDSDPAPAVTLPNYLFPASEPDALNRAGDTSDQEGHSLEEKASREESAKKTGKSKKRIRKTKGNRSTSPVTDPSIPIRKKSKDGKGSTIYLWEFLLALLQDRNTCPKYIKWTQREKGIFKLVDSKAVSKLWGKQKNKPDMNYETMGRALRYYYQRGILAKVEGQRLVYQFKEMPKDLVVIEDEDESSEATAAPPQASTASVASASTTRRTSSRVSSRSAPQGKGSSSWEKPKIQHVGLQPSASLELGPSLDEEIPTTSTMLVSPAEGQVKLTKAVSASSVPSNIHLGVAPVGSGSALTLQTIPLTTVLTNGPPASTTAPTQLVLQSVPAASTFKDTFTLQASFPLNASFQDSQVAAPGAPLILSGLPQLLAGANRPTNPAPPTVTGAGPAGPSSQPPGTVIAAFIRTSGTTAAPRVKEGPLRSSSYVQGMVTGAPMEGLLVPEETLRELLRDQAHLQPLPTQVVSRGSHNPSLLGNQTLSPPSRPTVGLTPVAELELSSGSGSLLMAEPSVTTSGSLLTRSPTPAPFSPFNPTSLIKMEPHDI
Sequence of ETV5 (P41161 whole entry): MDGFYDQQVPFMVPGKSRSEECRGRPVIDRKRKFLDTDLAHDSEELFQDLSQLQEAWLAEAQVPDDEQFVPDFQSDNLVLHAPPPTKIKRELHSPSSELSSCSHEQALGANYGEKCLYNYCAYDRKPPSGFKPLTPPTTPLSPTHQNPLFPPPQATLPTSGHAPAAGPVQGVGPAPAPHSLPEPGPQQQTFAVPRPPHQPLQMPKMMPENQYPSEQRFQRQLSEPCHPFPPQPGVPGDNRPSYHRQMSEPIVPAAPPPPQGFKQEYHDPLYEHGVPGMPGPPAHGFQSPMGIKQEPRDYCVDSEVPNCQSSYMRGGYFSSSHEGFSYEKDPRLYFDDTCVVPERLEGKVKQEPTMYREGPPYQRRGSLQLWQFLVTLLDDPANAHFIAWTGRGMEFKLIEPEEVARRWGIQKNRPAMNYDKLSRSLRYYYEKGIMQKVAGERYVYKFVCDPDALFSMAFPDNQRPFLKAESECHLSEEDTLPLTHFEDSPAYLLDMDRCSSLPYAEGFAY
Sequence of ETV6 (P41212 whole entry): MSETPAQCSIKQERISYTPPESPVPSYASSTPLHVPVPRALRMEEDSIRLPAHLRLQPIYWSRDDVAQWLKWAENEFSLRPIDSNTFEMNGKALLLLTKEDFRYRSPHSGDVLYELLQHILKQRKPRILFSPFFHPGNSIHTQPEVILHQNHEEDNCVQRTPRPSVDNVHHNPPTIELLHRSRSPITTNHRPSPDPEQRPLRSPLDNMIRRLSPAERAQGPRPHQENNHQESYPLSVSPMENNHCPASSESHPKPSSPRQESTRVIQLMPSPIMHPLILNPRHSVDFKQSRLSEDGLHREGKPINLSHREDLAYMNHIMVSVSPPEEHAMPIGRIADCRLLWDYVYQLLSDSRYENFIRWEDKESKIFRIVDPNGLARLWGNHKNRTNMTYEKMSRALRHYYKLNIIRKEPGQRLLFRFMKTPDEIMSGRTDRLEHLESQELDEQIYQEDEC
Sequence of ETV1 (P50549 whole entry): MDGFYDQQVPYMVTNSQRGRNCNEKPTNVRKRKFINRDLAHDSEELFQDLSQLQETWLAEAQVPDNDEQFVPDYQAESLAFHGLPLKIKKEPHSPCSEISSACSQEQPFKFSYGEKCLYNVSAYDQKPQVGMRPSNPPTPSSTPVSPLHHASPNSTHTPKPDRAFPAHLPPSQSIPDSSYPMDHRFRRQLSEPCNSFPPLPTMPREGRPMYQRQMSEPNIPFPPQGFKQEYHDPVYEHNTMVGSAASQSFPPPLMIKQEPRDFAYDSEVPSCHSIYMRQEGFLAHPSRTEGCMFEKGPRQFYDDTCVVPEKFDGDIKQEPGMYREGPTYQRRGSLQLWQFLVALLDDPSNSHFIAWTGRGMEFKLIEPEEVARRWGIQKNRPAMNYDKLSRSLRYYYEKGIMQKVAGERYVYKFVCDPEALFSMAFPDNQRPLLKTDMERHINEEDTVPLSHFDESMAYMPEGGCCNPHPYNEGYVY
Sequence of HSF1 (Q00613 whole entry): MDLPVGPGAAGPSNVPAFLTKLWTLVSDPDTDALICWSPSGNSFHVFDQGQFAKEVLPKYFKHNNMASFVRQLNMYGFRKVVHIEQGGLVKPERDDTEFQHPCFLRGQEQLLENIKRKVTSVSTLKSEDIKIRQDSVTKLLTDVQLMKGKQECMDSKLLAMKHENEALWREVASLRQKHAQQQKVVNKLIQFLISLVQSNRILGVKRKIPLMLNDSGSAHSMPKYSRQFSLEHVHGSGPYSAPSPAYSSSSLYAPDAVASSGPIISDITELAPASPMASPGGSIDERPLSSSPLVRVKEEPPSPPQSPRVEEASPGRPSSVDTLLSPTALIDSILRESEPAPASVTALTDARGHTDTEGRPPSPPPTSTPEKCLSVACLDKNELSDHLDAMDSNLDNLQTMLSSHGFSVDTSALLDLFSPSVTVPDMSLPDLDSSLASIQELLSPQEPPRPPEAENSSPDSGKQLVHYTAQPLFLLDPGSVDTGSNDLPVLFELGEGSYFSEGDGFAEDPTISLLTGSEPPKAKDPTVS
Sequence of CRX (O43186 whole entry): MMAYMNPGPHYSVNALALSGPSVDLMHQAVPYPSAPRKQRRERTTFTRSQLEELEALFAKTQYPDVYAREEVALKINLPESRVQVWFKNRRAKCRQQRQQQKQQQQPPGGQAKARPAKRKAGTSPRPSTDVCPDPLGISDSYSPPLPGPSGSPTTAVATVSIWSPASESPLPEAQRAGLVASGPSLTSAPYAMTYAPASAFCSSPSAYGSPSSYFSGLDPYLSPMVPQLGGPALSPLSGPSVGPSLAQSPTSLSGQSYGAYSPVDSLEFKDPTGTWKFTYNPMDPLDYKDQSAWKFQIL

For GCTAAA, the binding signal with FEV was 1.05 fold enrichment (6-mer frequency, TF over GST control); with ETV5, 1.15 fold enrichment (6-mer frequency, TF over GST control); with HSF1 it was 1.17 fold enrichment (6-mer frequency, TF over GST control); with SPIC it was 1.09 fold enrichment (6-mer frequency, TF over GST control); in the assay with ELF4, 1.06 fold enrichment (6-mer frequency, TF over GST control); with ELK4 it was 1.11 fold enrichment (6-mer frequency, TF over GST control). The binding signal with ETV2 was 1.12 fold enrichment (6-mer frequency, TF over GST control); with ELF3 it was 1.07 fold enrichment (6-mer frequency, TF over GST control); in the assay with CRX, 1.4 fold enrichment (6-mer frequency, TF over GST control); with ETV1, 1.26 fold enrichment (6-mer frequency, TF over GST control); in the assay with ERF, 1.19 fold enrichment (6-mer frequency, TF over GST control); with ETV3L, 1.15 fold enrichment (6-mer frequency, TF over GST control). Besides, the binding signal with ETS2 is 1.13 fold enrichment (6-mer frequency, TF over GST control); with SPDEF it was 1.08 fold enrichment (6-mer frequency, TF over GST control); in the assay with ETV7, 1.08 fold enrichment (6-mer frequency, TF over GST control); with ELF5, 1.04 fold enrichment (6-mer frequency, TF over GST control); in the assay with ETV3 it was 1.13 fold enrichment (6-mer frequency, TF over GST control); with ETV6 it was 1.08 fold enrichment (6-mer frequency, TF over GST control).
